Where “and” joins values, the source holds several entries; their conditions need not be identical. Equal values may be shown once. Among all 360,000 compounds or so, about 1,100 (0.31%) were called active. Shown is part of a subset that was picked to be rich in actives. Values without a mark were called inactive. Rule as the data show it: active = activation above about 7.5%; inactive = the rest.
Each compound was assayed on Methionine sulfoxide reductase A (Bos taurus) (assay: bovine MsrA enzyme activators, primary screen, biochemical, absorbance, HTS (AID 602163;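 also: 0% = vehicle and 100% = reference activator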)). Details: purified bovine MsrA, absorbance read-out; at 10.6 µM; active compounds read high.

Structure (SMILES) | activation
COc1ccc(C(=O)OCC(=O)c2ccc(Cl)s2)c(OC)c1OC | -1.71%
FC(F)(F)c1ccc(-n2cn[nH]c2=S)cc1 | 4.3%
CCN(CC(=O)Nc1ccccc1OC)C(=O)Cn1cnc2ccccc2c1=O | -6.89%
CC(C)(C)N1C(=O)c2c(C(=O)OCc3ccccc3)[nH]c(-c3ccccc3)c2C1=O | -2.85%
O=C(CN1CCN(c2ccc(O)cc2)CC1)Nc1ccc(-c2ccccc2)cc1 | -3.19%
COC(=O)C1[C@H]2SC(C)(C)C(C(=O)OC)N2C(=O)N1Cc1nc2ccccc2s1 (stereo partly drawn) | -2.77%
O=C(c1ccco1)N1CCN(Cc2cccc(C(F)(F)F)c2)CC1 | 7.76% (active)
Nc1ccc2[nH]c(=S)sc2c1 | 0.61%
CN(/C(=N/S(=O)(=O)c1cccs1)c1ccccc1)c1ccc(O)cc1 | -3.66%
COc1ccc(S(=O)(=O)N2CCOCC2)cc1NC(=O)CC1CC2CCC1C2 (stereo not drawn) | -3.8%
COc1cc(OC)cc(-c2c(C#Cc3ccsc3)c3cc(-c4ccc(SC)cc4)ccc3n2C)c1 | -0.65%
CC(=O)Nc1ccc(NC(=O)C2CCCN(S(=O)(=O)c3ccc(Cl)cc3)C2)cc1 (stereo not drawn) | -1.47%
Nc1[nH]c(=S)nc2nc(-c3ccccc3)c(-c3ccccc3)nc12 | 4.05%
O=C(Nc1ccc(S(=O)(=O)Nc2ncccn2)cc1)C12CC3CC(CC(C3)C1)C2 | -5.78%
O=C(O)/C=C/c1cn(Cc2ccccc2)nc1-c1cccs1 | 9.05% (active)
O=c1c2cc(Br)ccc2nc(-c2cccc(Cl)c2)n1O | 8.68% (active)
O=C(NCCCN1CCOCC1)c1cnn2c(-c3ccccc3)cc(-c3ccccc3)nc12 | 0.61%
CCOC(=O)Cc1csc(NC(=O)CSc2nnc(-c3cccnc3)n2Cc2ccco2)n1 | -2.57%
CC1(C)S[C@@H]2[C@H](NC(=O)COc3ccccc3)C(=O)N2C1C(=O)OCc1ccccc1 (stereo partly drawn) | 8.55% (active)
CCCCNC(=O)OCCSCCS(=O)(=O)c1ccc(Cl)cc1 | -0.48%
Cc1nccn1CCCNC(=O)CC1C(=O)NCCN1Cc1ccc(Cl)c(F)c1 (stereo not drawn) | -5.91%

Structure (SMILES) | activation
Cc1cccc(NC(=O)Cn2c(=O)n(Cc3ccccc3)c(=O)c3c(C)c(C)sc32)c1 | -2.33%
COc1cc(C(=O)OCC(=O)NC23CC4CC(CC(C4)C2)C3)cc(OC)c1OC | -1.08%
Cn1c(=O)c2[nH]c(NCC3CCCO3)nc2n(-c2ccccc2)c1=O (stereo not drawn) | -0.78%
Cc1ccc(COC(=O)CN2C(=O)NC3(CCCC3)C2=O)cc1 | 10.9% (active)
CCN(CC)S(=O)(=O)c1ccc(OC(C)C)c(N)c1 | -3.46%
O=C(NCc1ccccc1)C1c2ccccc2OCC(=O)N1C1CC1 (stereo not drawn) | 8.21% (active)
CC(C)(C)C(=O)CCN1C(=O)C2(OCCO2)c2ccccc21 | 10.5% (active)
CC1CCc2[nH]c3ccc(C(=O)N(C)CC(=O)Nc4cccc(F)c4)cc3c2C1 (stereo not drawn) | -0.36%
Nc1ccn(C2CC(O)C(CO)O2)c(=O)n1 (stereo not drawn) | -1.31%
C=CCn1c(SCC(=O)/C(C#N)=C(\C)N)nc2sc(C)c(C)c2c1=O | -12.1%
CC1=NNC(=O)C1CCC(=O)N/N=C\c1cccc(Cl)c1 (stereo not drawn) | -5.62%
CC1=NNC(=O)C1CCC(=O)N/N=C\c1ccc(Cl)c(Cl)c1 (stereo not drawn) | -2.03%
COCc1cccc(-c2csc(C(O)c3ccc(F)cc3)n2)c1 (stereo not drawn) | -2.06%
CCC(C)N1C(=O)S/C(=C/c2ccc(Sc3nc4ccccc4[nH]3)o2)C1=O (stereo not drawn) | -7.08%
O=S1(=O)C=C(SCCN2CCCC2)c2ccccc21 | 3.43%
COCC(=O)Nc1c(I)c(C(=O)NCC(O)CO)c(I)c(C(=O)N(C)CC(O)CO)c1I (stereo not drawn) | -1.2%
c1ccc(CN=C2Nc3ccccc3CS2)nc1 | -3.81%
CSCCC1NC(=O)N(CC(=O)Nc2cccc(S(=O)(=O)N3CCCCCC3)c2)C1=O (stereo not drawn) | 15.5% (active)
CC(C)CCNC(=O)C1CCC(CNc2c(N3CCC(C)CC3)c(=O)c2=O)CC1 (stereo not drawn) | -7.85%
Cc1ccc(S(=O)(=O)N2CCC(C(=O)N3CCCCCCC3)CC2)cc1 | -4.45%
CCOc1cccc(-n2nnnc2-c2ccc(OC)cc2)c1 | 15.8% (active)

Structure (SMILES) | activation
CC(C)c1ccc(Nc2ncccc2C#N)cc1 | -0.47%
Cc1ccc(C(=O)COC(=O)CCN2C(=O)C3C4CC(C(Br)C4Br)C3C2=O)cc1 (stereo not drawn) | -3.01%
Oc1cc(O)c2c(c1)OC(c1ccc(O)c(O)c1)C(O)C2 (stereo not drawn) | -3.17%
O=c1[nH]snc1-c1c(Cl)cccc1Cl | -0.32%
CN(C(=O)c1cccc(NC(=O)Cc2ccc(NC(=O)C3CCCN(C(=O)C4CC4)C3)cc2)c1)C1CC1 (stereo not drawn) | -5.02%
CCOc1ccc2[nH]c(=S)sc2c1 | 8.43% (active)
COC(=O)c1ccc(NC(=O)CSc2nnc(Cc3cccn3C)n2-c2ccc(F)cc2)cc1 | -0.87%
O=c1oc2ccc(C#CC3(O)CCCCC3)cc2cc1-n1cc(-c2ccsc2)nn1 | -0.09%
Cc1cc(OC(C)C(=O)Nc2ccc(S(=O)(=O)Nc3onc(C)c3C)cc2)cc(C)c1Cl (stereo not drawn) | -4.68%
CSc1ccc(Cl)c(C(=O)OCC(=O)N2CC(C)OC(C)C2)c1 (stereo not drawn) | 1.67%
O=C(Nc1ccccc1)c1nnsc1S(=O)(=O)c1ccc(Cl)cc1 | -11.8%
COc1ccc(NC(=O)CN(C)C(=O)/C=C/c2cn(Cc3ccccc3)nc2-c2cccnc2)cc1 | -3.42%
COc1ccc(C(CNC(=O)CSc2ccccc2)N2CCOCC2)cc1 (stereo not drawn) | -2.38%
Cc1ccc(NC(=O)c2cc([N+](=O)[O-])ccc2Cl)c(O)c1 | -10%
COc1ccc(Cl)cc1NS(=O)(=O)c1cccc(C(=O)NCC2CCCO2)c1 (stereo not drawn) | 8.29% (active)
CCCCNC(=O)C1(c2ccc(OC)cc2)CCOCC1 | 2.44%
Cc1ccc(SCC(=O)c2cc(C)c(OC(=S)N(C)C)c(C)c2)cc1 | 1.83%
O=C(c1ccco1)N1CCN(C(=S)Nc2cc(F)cc(F)c2)CC1 | -6.94%
NC(=O)COc1ccc(/C=N/NC(=O)C2CCCN2S(=O)(=O)c2ccc(Cl)cc2)cc1 (stereo not drawn) | 8.7% (active)
CC1(C)SC2C(NC(=O)COc3ccccc3)C(=O)N2C1C(=O)O (stereo not drawn) | -2.47% and -3.56%
CCn1c(C)nc2c1C(=O)c1ccccc1C2=O | 6.51%
